A selection: hits, their analogues and other compounds. The true share with any hit is near 19%.
Lassa entry inh: Lassa virus entry inhibition; Lassa virus pseudotype entry inhibition, cell reporter; Potency, µM (series often up to 37.9 µM), for inactives: at the highest dose activity change, negative = inhibition, usual class: inhibitors; AID 540256; 300,000 tested, 1.2% active; calls by dose curve; tested in HEK293 cells; note: potency is the fitted concentration of half-maximal effect; % is set by controls: 0 for no effect and ±100 for the full control effect; nearly all actives have a fitted effect of over 50% in size
Pf growth 96h: inhibits malaria parasite growth, 96 h | P. falciparum luciferase reporter growth, 96 h | Potency, µM (highest dose often 28.7 µM), without a hit: top-dose activity change, negative = inhibition, actives largely listed as inhibitors | 320,000 tested, 6.9% active | AID 504834; note: potency is the fitted concentration of half-maximal effect; % is set by controls: 0 for no effect and ±100 for the full control effect
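Infected RBCs, 2% Hct / 0.05% parasitemia final; luciferase-reporter P. falciparum; cpd 96 h, 37 C, 5% CO2; luciferase detection reagent; luminescence.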
Pf growth 48h: inhibits P. falciparum growth in the first generation, 48 h | P. falciparum luciferase growth in erythrocytes, 48 h | Potency, µM (highest dose often 28.7 µM), for the others: at the top dose activity change, negative = inhibition, usual class: inhibitors | 310,000 tested, 5.9% active | AID 504832; note: potency is the fitted concentration of half-maximal effect; % is set by controls: 0 for no effect and ±100 for the full control effect
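Luciferase-expressing parasites in RBCs, 2% Hct / 0.1% parasitemia final; RPMI 1640 + 0.5% Albumax; 37 C, 5% CO2, one generation; luminescence read-out, lower signal = inhibition.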
Shiga inhibitor: blocks Shiga toxin action in Vero cells; Vero cells, Shiga toxin protein synthesis inhibition reporter; inhibition, % at 38.7 µM; 290,000 tested, 9.2% active; AID 2315; in the data active = inhibition mostly above about 28%, no sharp cut-off; inactive = mostly below about 43%; note: 0% is about no effect
CHX counter: affects cycloheximide protein synthesis inhibition readout, counter-screen; max response, %; 300,000 tested, 12% active; cell reporter, cycloheximide protein synthesis inhibition counterscreen; in the data active = max response mostly above about 13%, no sharp cut-off; inactive = mostly below about 14%; note: read at 38.3 µM for the half of the compounds with a filed dose; 0% is about no effect
MARV entry inh: inhibitors of Marburg virus binding or cell entry | Marburg virus pseudotyped entry inhibition, cell reporter | Potency, µM (series often up to 37.8 µM), inactives show at the highest dose activity change, negative = inhibition, most hits filed as inhibitors | 300,000 tested, 1.8% active; calls by dose curve; tested in HEK293 cells; note: potency is the fitted concentration of half-maximal effect; % is set by controls: 0 for no effect and ±100 for the full control effect
Starred values were filed as active, the others as inactive; u = inconclusive; x = no result given; [ ] = dose if it differs, or a comment. Unless noted, calls come from the whole dose curve; as a rule, active = well fitted inhibition curve with a large enough effect; inconclusive = small, poorly fitted or top-dose-only effect, or another doubt; inactive = no such curve, though single readings can be large or run the other way.

SMILES | Lassa entry inh | Pf growth 96h | Pf growth 48h | Shiga inhibitor | CHX counter | MARV entry inh
COc1ccc(Nc2c3c(nc4ccccc24)CCC3)cc1 | u | -27.7% | u | -5.2 | -2.8 | 8.91µM*
CCOc1ccc(N(CC(=O)NCC(C)C)S(C)(=O)=O)cc1 | 5.4% | x | 13.1% | 2.1 | -2.4 | 6.4%
O=C(NNC(=O)C1C2CCCCC21)c1coc(=O)c(Br)c1 (stereo unspecified) | x | 9.5% | 75.6% | 57.0* | 51.5* | x
Cc1c(NS(C)(=O)=O)cccc1-c1nc2cccnc2s1 | x | 42.4% | 48.7% | 153.6* | 31.8* | x
CCNc1nc(NC(C)C)nc(Oc2ccc(OCc3ccccc3)nn2)n1 | -22.7% | -33.0% | u | -7.3 | 1.0 | -22.3%[46.1 µM]
N=C(N)SCCc1cnc[nH]1 | u | -4.4% | 2.5% | x | x | 13.4%
COc1ccc(C(=O)c2c(C(F)(F)F)oc3c2C(=O)c2ccccc2C3=O)cc1 | u | x | 0.104µM* | -12.6 | 11.3 | 3.16µM*
O=C(Cn1cc(/C=N/O)c2ccccc21)N1CCOCC1 | -12.2% | x | 13.5% | -12.5 | -1.3 | 8.8%[46.1 µM]
Cc1ccc(C(=O)c2ccc(O)cc2)cc1C | -18.1% | -14.7% | 27.6% | 51.7 | 17.6* | -2.1%
CC(C)(C)NS(=O)(=O)c1ccc2nc(NC(=O)c3cccnc3)sc2c1 | -5.2%[46.1 µM] | x | x | x | x | x
NC(=O)CC(NC(=O)c1ccccc1)c1ccc(NCCc2ccc(Cl)cc2)c([N+](=O)[O-])c1 (stereo unspecified) | x | u | 13.1µM* | -8.1 | -4.7 | x
COc1ccc(Cl)cc1Nc1sc(C(=O)c2ccccc2)c(N)c1C(=O)Nc1ccccc1 | -21.4%[46.1 µM] | x | x | x | x | x
CC1CCCCC1NC(=O)C1CCN(S(=O)(=O)c2ccc3c(c2)CCC(=O)N3)CC1 (stereo unspecified) | x | 3.7% | x | -12.4 | -3.3 | 5.0%
O=C(c1ccco1)N1CCN(C2CCCC2)CC1 | 12.2% | 27.0% | -0.8% | -10.3 | 3.2 | u
COc1ccccc1C(=O)CN1C(=O)NC2(CCCCCC2)C1=O | 15.8% | x | x | x | x | -6.0%
Cc1occc1C(=O)Nc1nccs1 | -1.7% | u | 24.1% | 34.4 | 7.7 | 2.6%
COc1cccc(-n2nnc3c(=O)n(CC(=O)NC4CCCC4)cnc32)c1 | -23.9% | 0.329µM* | 2.7% | 9.8 | -5.4 | -6.5%
COc1cc(CNC(C)(C)CO)ccc1OCC(=O)NC(C)(C)C | 4.1% | 7.1% | -1.6% | 19.3 | -1.0 | u
CC(=O)OC(C(=O)NC1CCCCC1)c1ccccc1Cl (stereo unspecified) | x | 13.4% | 0.0% | 13.0 | 0.3 | x
Cc1ccc(C)c(OCCC(=O)OCC(=O)Nc2cccnc2Cl)c1 | -9.6% | x | x | x | x | 21.5%
Cc1ccc(-c2nc3ncccc3o2)cc1NC(=O)c1ccccc1 | 13.8%[46.1 µM] | -3.8% | 90.5% | -7.2 | -1.3 | -1.2%[46.1 µM]
Cc1ccc(CNC(=O)Cc2noc3ccccc23)cc1 | u | 349.1% | 348.2% | 51.0* | 32.7* | -17.5%[46.1 µM]
COc1cc(/C=N/NC(=O)CN(CCc2ccccc2)S(=O)(=O)c2ccc(NC(C)=O)cc2)cc(OC)c1OC | 18.4µM* | 40.6% | u | -8.1 | -1.4 | -9.7%
CC(C)(C)c1ccc(NC(=O)COC(=O)c2ccc(NS(=O)(=O)c3ccc(F)c(F)c3)cc2)cc1 | 12.6µM* | 31.6% | 10.1% | -7.1 | -1.5 | u
COc1cc2c(cc1NC(=O)Cn1cnc3c1c(=O)n(C)c(=O)n3C)oc1ccccc12 | x | 2.2% | -13.2% | -10.5 | -7.4 | 1.2%
SMILES | Lassa entry inh | Pf growth 96h | Pf growth 48h | Shiga inhibitor | CHX counter | MARV entry inh
COc1cccc(C2=NOC(C(=O)NCc3ccccn3)C2)c1 (stereo unspecified) | 11.5% | 54.5% | 1.0% | 28.5 | 0.4 | -3.5%
Nc1n[nH]c(N)c1N=Nc1ccccc1F | -3.2%[46.1 µM] | 0.0% | 20.5% | 24.2 | 16.9* | 26.6%[46.1 µM]
COc1ccc(CNC(=O)Cc2nn(C)c(=O)c3ccccc23)cc1 | -24.4% | u | 0.6% | 2.6 | -0.6 | u
CSc1nc(N(C)NC(=O)c2ccc(Cl)cc2)c2ccccc2n1 | u | 3.7µM* | 3.29µM* | -10.0 | -2.5 | u
O=C(O)c1cc(-c2cc(C(=O)O)c3ccccc3n2)nc2ccccc12 | x | -13.4% | 20.8% | -4.1 | -3.2 | x
COc1ccc(NS(=O)(=O)c2cccc(NC(=O)c3ccc(S(=O)(=O)N4CCCCCC4)cc3)c2)cc1 | 8.2µM* | 13.1µM* | u | 20.4 | 0.5 | 3.55µM*
O=C(Nc1nnc(-c2ccccc2Cl)o1)c1nc2ccccc2s1 | x | 33.2% | 24.3% | 22.5* | 14.1* | x
O=C(/C=C/Nc1ccc(F)cc1Br)c1ccccc1 | 2µM* | 2.4% | 54.1% | 40.2* | 38.8* | u
COc1ccc(NC(=O)N2CCN(c3nc(-c4cccc(OC)c4)cs3)CC2)cc1 | u | u | 10.4µM* | -18.3 | 18.2 | 23.1µM*
CCOC(=O)C1(Cc2cccc(OC)c2)CCN(C2CCOCC2)CC1 | 3.3% | u | 23.0% | 82.4* | 33.2* | 4.2%
CCOC(=O)N1CCN(C(=O)CSCc2ccccc2Cl)CC1 | u | -23.5% | 21.4% | 44.5* | 26.2 | u
CCOC(=O)c1sc2nc(N3CCOCC3)c3c(c2c1N)CC(C(C)C)OC3 (stereo unspecified) | x | u | 10.1% | -5.6 | -2.5 | x
CCc1ccc(NC(=O)CCc2c(C)nn(-c3ccc(N4CCCCC4)nn3)c2C)cc1 | x | 55.5% | 11.4% | 80.8* | 49.1* | x
COc1ccc(-c2cc([C@H]3[C@H]4C=CC[C@@H](C)[C@@H]4C(=O)N3Cc3ccccc3)ccc2F)cc1 | x | u | u | 20.1 | 1.8 | x
CC(=O)Nc1cccc(NC(=O)CSc2ccc3nnc(CCNC(=O)c4ccccc4)n3n2)c1 | x | u | -6.4% | -14.8 | 6.0 | x
Cc1cc(NC(=O)c2cc(-c3cccc(OCC(C)C)c3)nc3ccccc23)no1 | x | 2.33µM* | u | -18.9 | -1.1 | x
Cc1ccc(S(=O)(=O)Nc2ccc(NC(=O)CN3CCCCC3)c(Cl)c2)cc1 | 21.1% | x | -17.0% | -16.4 | -1.8 | u
COc1ccc(C(=O)/C=C/c2ccc(O)cc2)cc1 | x | 8.6% | -42.3% | 87.0* | 36.6* | x
CC1CN(S(=O)(=O)c2ccc(NC(=O)CCCN3C(=O)c4ccccc4C3=O)cc2)CC(C)O1 (stereo unspecified) | -1.7% | 0.0% | -7.1% | -11.7 | -3.1 | -1.2%
COc1ccc(-c2[nH]ncc2CN2CCC(O)(c3ccc(Cl)cc3)CC2)cc1 | -7.2%[46.1 µM] | 11.7µM* | u | -3.0 | -1.9 | u
Cn1c(SCC(=O)Nc2sccc2C#N)nnc1-c1ccccc1 | 10.6% | x | 1.0% | -5.7 | -2.3 | 9.0%
CCc1ccc2[nH]c(=O)c(CN(CC3CCCO3)C(=S)NCc3ccco3)cc2c1 (stereo unspecified) | x | u | u | 7.9 | 22.2* | x
CCc1ccc(Oc2nccc(-c3c(-c4ccc(F)cc4)ncn3C3CCNCC3)n2)cc1 | 11.2µM* | x | x | x | x | x
CCN(CC)c1ccc(C(=O)N/N=C(\C)c2cccnc2)cc1 | x | -5.6% | u | 10.8 | 13.6 | 5.7%[46.1 µM]
COc1ccccc1C1(CCNC(C)c2cccs2)CCOC(C(C)C)C1 (stereo unspecified) | u | 8.28µM* | 8.28µM* | 1.4 | -1.1 | u
COc1ccc(CN2C(=O)c3cccnc3C2Nc2cc(Cl)ccc2OC)cc1 (stereo unspecified) | 6.9% | u | 5.22µM* | -8.1 | 3.1 | 3.1%
CC(C)NC(=O)c1ccc(COc2ccc(C(C)(C)C)cc2)o1 | u | u | -15.2%[0.00184 µM] | 159.5* | 95.4* | u
O=C1C=C(Nc2ccc(F)cc2)c2ccccc2C1=O | u | 1.04µM* | 1.85µM* | x | x | u
